Among the data in the supplement of paper PMC6555819 are PBM binding z-score values, retold here.

What all share (assay): PBM binding z-score (relative to random genomic background probes); higher = stronger binding; sequences stand for … in GC…GCGATTGACAGCGTAGAATGAAGG
The test system of assay [1] is RARb homodimer (NR concentration 270 nM). The essentials:
(§1)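 Regression normalization was applied to scanned fluorescence from custom Agilent 4×180K protein-binding microarrays. Before scanning, arrays were incubated 1 h with ligand-free nuclear receptor dimers, and binding was detected with antibodies against each partner (one per run). Binding z-scores use the random background probes as reference.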

Assay [2] concerns RARg:RXRa (NR concentration 270 nM, RXRa partner concentration 90 nM). The essentials: as §1
The subject of assay [3] is RARg homodimer (NR concentration 270 nM). In outline:
as §1

The test system of assay [4] is RXRa DBDmut IVT, anti-RXR (DBD mutation: RXRa K156A/R161A, NR concentration 90 nM). The essentials: as §1
Assay [5] concerns RXRa homodimer (NR concentration 180 nM). In outline:
as §1

The test system of assay [6] is THRa:RXRa (NR concentration 90 nM, RXRa partner concentration 90 nM). In outline: as §1
Assay [7] relates to THRa homodimer (NR concentration 90 nM). In outline:
as §1

For assay [8], the system named is VDR homodimer (NR concentration 270 nM). The essentials: as §1

Turning to CCTACTGGGCCAAAGGTCATTGAGTCCAATGCTC, the PBM binding z-score in assay [1] was 4.88; in assay [2], 5.8; in assay [3], 4.63; in assay [4], 1.78; in assay [5], 6.07; in assay [6] it was 3.57. The PBM binding z-score amounted to 0.746 in assay [7] and 4.9 in assay [8].

As to CGAACTAGGTCATCCAGGAAAGTGAATACATTGA, the PBM binding z-score in assay [1] is 2.85; in assay [2], 4.03; in assay [3], 4.93; in assay [4], 2.23; in assay [5], 3.11; in assay [6], 2.77. In addition, the PBM binding z-score in assay [7] is 0.863; in assay [8], 1.12.

Turning to CCTCGGCGGACAGAAGGTCAGAGCTGTCCGCTTT, the PBM binding z-score in assay [1] is 2.77; in assay [2], 2.53; in assay [3], 1.99; in assay [4], -0.44; in assay [5] it was 1.64; in assay [6], 1.05. Also, the PBM binding z-score was -0.714 in assay [7] and -0.703 in assay [8].

With GCTAGCAGGACATTTGGGTCACTCAATGACGGGC, the PBM binding z-score in assay [1] was 1.56; in assay [2], 0.785; in assay [3], 0.992; in assay [4], 0.736; in assay [5] it was 0.598; in assay [6], 1.81. Also, the PBM binding z-score in assay [7] was determined as 0.828; in assay [8] it was 0.846.

Consider CCTTACGGGTAAAGGTTATAGCACGGGTGGTACG, for which the PBM binding z-score in assay [1] was 1.5; in assay [2], 2.02; in assay [3] it was 1.06; in assay [4], -1.08; in assay [5] it was 2.34; in assay [6], 1.31. Besides, the PBM binding z-score in assay [7] was 0.0229; in assay [8], 0.43.

As for CCTTACGGGTCACTCCAGGTTATAACATCGGAGT, the PBM binding z-score in assay [1] amounted to 3; in assay [2] it was 4.24; in assay [3] it was 3.97; in assay [4], 1.31; in assay [5], 4.36; in assay [6] it was 5.32. Besides, the PBM binding z-score in assay [7] was 0.437; in assay [8] it was 1.19.

On to CCTAGCAGGTCAATCTGGGTCACTCAAGGCTTGA, for which the PBM binding z-score was 4.09 in assay [1]; 4.92 in assay [2]; 5.25 in assay [3]; 2.2 in assay [4]; 4.25 in assay [5]; 1.44 in assay [7]. In assay [8], this sequence came in with a PBM binding z-score of 1.66.
